Screening data from PubChem.
GDH-TPI counter-1: inhibits GDH-TPI coupling enzymes, artifact for Mtb FBA screen; inhibition, % at 4.8 µM; AID 588335; GDH-TPI coupled enzyme counterscreen, NADH absorbance; 1.2% of 360,000 active; in the data active = inhibition above about 30%
Mtb bLac sens: beta-lactam sensitization of Mtb H37Rv; M. tuberculosis H37Rv growth with meropenem, percent inhibition; inhibition, % at 25 µM; 0.27% of 330,000 active; AID 434955;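 also: growth measured after seven days incubation then overnight dye step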
RecA splice inh: Mtb RecA intein splicing inhibition; cell-free RecA intein splicing, fluorescence; inhibition, % (concentration not given with the values); 0.75% of 290,000 active; AID 2221; in the data active = inhibition above about 30%
Mtb FBA inh: inhibits M. tuberculosis FBA enzyme. P9WQA3. purified M. tuberculosis FBA, fluorescence read-out. inhibition, % at 1 µM. 2.3% of 360,000 active. AID 588726; in the data active = inhibition above about 27%
Target sequence (P9WQA3 whole entry, looked up): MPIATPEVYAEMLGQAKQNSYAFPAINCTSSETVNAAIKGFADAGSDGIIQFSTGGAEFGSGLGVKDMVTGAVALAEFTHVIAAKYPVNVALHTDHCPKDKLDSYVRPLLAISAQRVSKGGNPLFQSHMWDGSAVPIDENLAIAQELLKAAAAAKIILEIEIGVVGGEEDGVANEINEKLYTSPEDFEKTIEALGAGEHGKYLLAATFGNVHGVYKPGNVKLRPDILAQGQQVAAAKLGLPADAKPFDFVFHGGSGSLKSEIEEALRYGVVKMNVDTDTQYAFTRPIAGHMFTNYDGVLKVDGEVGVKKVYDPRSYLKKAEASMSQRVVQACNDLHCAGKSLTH
UGM FP inh: blocks M. tuberculosis UGM enzyme; P9WIQ1; purified UGM, fluorescence polarization probe displacement; inhibition, % at 10 µM; 0.06% of 320,000 active; AID 504406; in the data active = inhibition above about 10%, passing the limit was not always enough
Rv3671c inh: inhibits the M. tuberculosis serine protease Rv3671c; P9WHR9; inhibition, % at 5.96 µM; 0.048% of 320,000 active; AID 2606; in the data active = inhibition above about 38%;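 also: extracellular domain of Rv3671c used as enzyme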
Mtb FBA inh conf: Mtb FBA inhibition, confirmed; shares compounds with Mtb FBA inh; purified M. tuberculosis FBA, fluorescence read-out; inhibition, % at 1 µM; 78% of 5,600 active; AID 651616; in the data active = inhibition above about 27%
GDH-TPI counter-2: GDH-TPI inhibition counter-screen for FBA inhibitors | shares compounds with Mtb FBA inh | GDH-TPI coupled enzyme counterscreen, fluorescence | inhibition, % at 1 µM | 81% of 5,600 active | AID 652141; in the data active = inhibition above about 10%
GDH-TPI dose: inhibits GDH-TPI coupling enzymes in dose response | 79% of 170 active | AID 652145 | shares compounds with Mtb FBA inh | IC50, µM | GDH-TPI coupled enzyme assay, fluorescence, artifact counterscreen
Of the large screens only hits and unclear results are named; the others gave an inactive call (follow-up assays come after a bar, where shown). Hits are enriched below; roughly 4% of the tested compounds scored in any of these assays. Unless noted, no rule for the calls is given here.

C/C(CC(=O)Nc1ccccn1)=N\NC(=O)c1ccc2ccccc2c1	none
CCC(=O)Nc1ccc2c(c1)C(=O)N(C)C2=O	Mtb FBA inh 27.0 | Mtb FBA inh conf inactive | GDH-TPI counter-2 inactive
N#Cc1c(-c2ccc(F)cc2)c2c([nH]c1=O)-c1ccccc1OC2	Mtb FBA inh 105 | Mtb FBA inh conf active | GDH-TPI counter-2 active
CC(C)n1nc(C(=O)Oc2ccc(Cl)cc2)c2ccccc2c1=O	none
COc1cc2c(cc1OC)C(c1cc(Br)c(OC)c(OC)c1)CC(=O)N2 (centres undefined)	none (no result: Rv3671c inh)
COc1ccc2oc(C(=O)OC(C)C(=O)N(C)c3ccccc3)c(C)c2c1 (centres undefined)	Mtb FBA inh 30.6 | Mtb FBA inh conf active | GDH-TPI counter-2 active
O=C(Nc1ccc(Nc2ccccc2)cc1)c1ccc(Cl)cc1	none (no result: RecA splice inh)
O=C(Cc1ccccc1)Nc1cccc(-c2nnc(-c3ccco3)o2)c1	Mtb FBA inh 32 | Mtb FBA inh conf 38 | GDH-TPI counter-2 35
CCOC(=O)c1c(NC(=S)NCCc2ccccc2)sc2c1CC(C(C)C)OC2 (centres undefined)	none
OCCNc1nc2ccccc2nc1NCCO	Mtb FBA inh 35 | Mtb FBA inh conf active | GDH-TPI counter-2 173
Cc1csc2ncc(C(=O)NCc3ccco3)c(=O)n12	Mtb FBA inh 35.5 | Mtb FBA inh conf 124.0 | GDH-TPI counter-2 114.5
Cc1ccc(S(=O)(=O)NC(=O)C2(C)CCN2C(=O)Cc2ccc(Cl)cc2Cl)cc1 (centres undefined)	none (no result: Mtb bLac sens, RecA splice inh, UGM FP inh, Rv3671c inh)
C=CCNC(=O)c1onc(CS(=O)(=O)c2cc(C)cc(C)c2)c1C(=O)NCC=C	none
CCCC(=O)Nc1ccc2c(c1)C(=O)N(CCC(=O)O)C2=O	Mtb FBA inh 41.3 | Mtb FBA inh conf 116.5 | GDH-TPI counter-2 89.4
COc1ccc(-n2cc(CNC3CCN(C)CC3)c(-c3cccc(F)c3)n2)cc1	Mtb FBA inh 63.5 | Mtb FBA inh conf 189.5 | GDH-TPI counter-2 161.8
Cn1c(-c2ccc(C#N)cc2)c(C#Cc2ccccc2)c2ccccc21	Mtb FBA inh 92.8 (no result: Mtb bLac sens, RecA splice inh, UGM FP inh, Rv3671c inh) | Mtb FBA inh conf 50.0 | GDH-TPI counter-2 33.7
Cc1ccnc(NS(=O)(=O)Cc2ccccc2)c1	Mtb FBA inh 44 | Mtb FBA inh conf 103 | GDH-TPI counter-2 68
COc1cc(OC)nc(C(NC(=O)C2CCN(Cc3c[nH]c4ccccc34)CC2)c2ccc(Cl)cc2)n1 (centres undefined)	none (no result: Mtb bLac sens, RecA splice inh, UGM FP inh, Rv3671c inh)
C=CC[C@@H](CC(=O)NCCO)C(=O)N[C@@H](COC(=O)[C@@H](CC=C)CC(=O)OC(C)(C)C)Cc1c[nH]c2ccccc12	none (no result: RecA splice inh)
COc1ccc(-c2cc(C(F)F)n3ncc(C(=O)N4CCSCC4)c3n2)cc1	none
Cc1ccc(N=CC=C2OC(C)(C)C(C)(C)O2)c(C)c1	none
CC(=O)Nc1ccc(S(=O)(=O)N2c3ccccc3NC(=O)CC2C)c(Cl)c1 (centres undefined)	none
CCNC(=O)NC(=O)C(C)OC(=O)c1oc2ccc(OC)cc2c1C (centres undefined)	Mtb FBA inh 43.6 | Mtb FBA inh conf inactive | GDH-TPI counter-2 inactive
CCc1cc(=O)oc2cc(OS(C)(=O)=O)ccc12	none
Cc1c(C)c2ccc(OC(C)C(=O)NCCN3CCOCC3)c(C)c2oc1=O (centres undefined)	Mtb FBA inh 47 | Mtb FBA inh conf active | GDH-TPI counter-2 active
O=C1NC(Cc2ccc(O)cc2)c2nc3ccc(F)cc3c(=O)n2-c2cc(Cl)ccc21 (centres undefined)	none (no result: Mtb bLac sens, RecA splice inh, UGM FP inh, Rv3671c inh)
COc1ccc(C2c3ccc(O)cc3Oc3ncn4nc(-c5ccccn5)nc4c32)cc1OC (centres undefined)	none
CC(=C/c1ccccc1)/C=N/Nc1nc(N2CCOCC2)nc(N2CCOCC2)n1	none
COc1ccc2c(CC(=O)N[C@@H](Cc3ccccc3)C(=O)O)cc(=O)oc2c1	Mtb FBA inh 100.9 | Mtb FBA inh conf 99.9 | GDH-TPI counter-2 86.2
CC1=C(C(=O)OCCOC(C)C)C(c2cccnc2)C2=C(CCCC2=O)N1 (centres undefined)	Mtb FBA inh 31.4 (no result: RecA splice inh) | Mtb FBA inh conf active | GDH-TPI counter-2 active
O=C(NCCCCl)C1CC(=O)N(CCc2ccc(F)cc2)C1 (centres undefined)	none
Cc1ccn2c(NC3CCCCC3)c(-c3cccc(-c4cccc(Cl)c4)c3)nc2c1	Mtb FBA inh 33 | Mtb FBA inh conf 113 | GDH-TPI counter-2 101
C=CCNC(=S)N/N=C/c1ccc(-c2ccc(OC)cc2)o1	Mtb FBA inh 29.3 | Mtb FBA inh conf inactive | GDH-TPI counter-2 inactive
CCOc1ccc(CCNC(=O)COC(=O)c2cccc(S(=O)(=O)N3CCCC3)c2)cc1OCC	none
CCN(C(=O)COC(=O)COc1ccccc1Cl)c1c(N)n(Cc2ccccc2)c(=O)[nH]c1=O	none (no result: RecA splice inh)
Cc1oncc1C(=O)Nc1ccc2ccccc2c1	none (no result: Mtb bLac sens, UGM FP inh, Rv3671c inh)
CC(Oc1ccc2c3c(c(=O)oc2c1)CCCC3)C(=O)NC1CC(C)(C)NC(C)(C)C1 (centres undefined)	Mtb FBA inh 64.1 | Mtb FBA inh conf active | GDH-TPI counter-2 182.1
COCCCNc1nc2ccccc2nc1NS(=O)(=O)c1ccc(OC)cc1	Mtb bLac sens inconclusive, Mtb FBA inh 29.9 | Mtb FBA inh conf 70.5 | GDH-TPI counter-2 65.0
CN(C)[C@H]1CCN([C@@H]2CS(=O)(=O)N[C@H]2COCc2ccccc2)C1	none (no result: GDH-TPI counter-1, Mtb bLac sens, RecA splice inh, UGM FP inh, Rv3671c inh)
CCC(=O)Nc1c(C#N)c2nc3ccccc3nc2n1-c1ccc(C)cc1	Mtb FBA inh 37.6 (no result: Mtb bLac sens, RecA splice inh, UGM FP inh, Rv3671c inh) | Mtb FBA inh conf 80.0 | GDH-TPI counter-2 84.2
O=S1(=O)CC(N2CCCCC2)CN1C1CCCCC1 (centres undefined)	none (no result: GDH-TPI counter-1, Mtb bLac sens, RecA splice inh, UGM FP inh, Rv3671c inh)
COc1cccc(-c2nc(-c3ccc4c(c3)-c3ccccc3S4(=O)=O)c(-c3ccccc3)[nH]2)c1OC	Mtb FBA inh 31 | Mtb FBA inh conf inactive | GDH-TPI counter-2 inactive
N#Cc1nnn2c1nc(N)c1c(F)cccc12	Mtb FBA inh 32 | Mtb FBA inh conf 170 | GDH-TPI counter-2 143
Cc1nc2ccc(-c3nc4ccccc4o3)cc2[nH]1	Mtb FBA inh 49.9 | Mtb FBA inh conf 63.4 | GDH-TPI counter-2 56.0
O=c1cc(-c2ccccc2)oc2ccccc12	none (no result: RecA splice inh)
O=C(CCc1nc2ccccc2c(=O)[nH]1)NNC(=O)c1ccc(F)cc1	none (no result: RecA splice inh)
COc1ccc(S(=O)(=O)N2CCN(C(=O)c3ccccc3Cc3ccccc3)CC2)cc1OC	none (no result: Mtb bLac sens, RecA splice inh, UGM FP inh, Rv3671c inh)
CCC1OC2(C)OC(=N)C1(C#N)C(C#N)(C#N)C2c1ccccc1 (centres undefined)	Mtb FBA inh 56.5 | Mtb FBA inh conf inactive | GDH-TPI counter-2 inactive | GDH-TPI dose 3.33
